Records with an inconclusive call do not appear. Activity calls are given as the source filed them. Calls come from the whole dose curve; as a rule, active = well fitted inhibition curve with a large enough effect; inconclusive = small, poorly fitted or top-dose-only effect; inactive = flat fitted curve, though single readings scatter.
Test system: HEK293
Experiment: Cytotoxic Profiling of Annotated Libraries Using Quantitative High-Throughput Screening (AID 1296008); note: nearly all actives have a fitted effect of over 60% in size
Conditions: Five cell lines viability, CellTiter-Glo ATP luminescence, 48-72 h; max response: active compounds read low
How it was run: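 Compounds were pin-transferred onto cells and incubated 48 or 72 hr at 37 degree Celsius, 95% humidity. CellTiter-Glo was added, plates sat 10 min at room temperature, then ATP-coupled luminescence was imaged as the viability read-out.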

| SMILES | outcome |
| --- | --- |
| CC1(C)C[C@H]2C3=CCC4[C@@]5(C)CC[C@H](O[C@H]6O[C@H](C(=O)O)[C@@H](O)[C@H](O)[C@H]6O[C@H]6O[C@H](CO)[C@@H](O)[C@H](O)[C@H]6O[C@@H]6O[C@H](CO)[C@@H](O)[C@H](O)[C@H]6O)[C@](C)(CO)C5CC[C@@]4(C)[C@]3(C)CC[C@@]2(C)[C@H](O[C@@H]2OC[C@H](O)[C@H](OC3O[C@H](CO)[C@@H](O)[C@H](O)[C@H]3O)[C@H]2O)[C@@H]1O (some centres undefined) | inactive |
| COc1cc(C[C@H]2COC(=O)[C@@H]2Cc2ccc(O)c(OC)c2)ccc1O | inactive |
| O=C(OCc1cccc(O)c1O[C@@H]1O[C@H](CO)[C@@H](O)[C@H](O)[C@H]1O)C1(O)C(=O)C2C=CC1C1C=CC(=O)C(O)(C(=O)OCc3cccc(O)c3O[C@@H]3O[C@H](CO)[C@@H](O)[C@H](O)[C@H]3O)C21 (some centres undefined) | inactive |
| CC(=O)NC(CCC(=O)O)C(=O)NCCc1ccc(O)cc1 (centres undefined) | inactive |
| CC(=O)O[C@@H]1C[C@]2(C)[C@@]3(CCC4[C@@]5(C)CC[C@H](O[C@@H]6O[C@H](C(=O)O)[C@@H](O)[C@H](O[C@@H]7O[C@H](CO)[C@H](O)[C@H](O)[C@H]7O[C@@H]7O[C@@H](C)[C@H](O)[C@@H](O)[C@H]7O[C@@H]7OC[C@](O)(CO)[C@H]7O)[C@H]6O[C@@H]6O[C@H](CO)[C@H](O)[C@H](O)[C@H]6O)C(C)(C)C5CC[C@]42C)O[C@@H](O)[C@]12C3CC(C)(C)[C@@H](OC(=O)/C=C/c1ccc(O)c(O)c1)[C@@H]2OC(=O)/C=C/c1ccccc1 (some centres undefined) | inactive |
| CC1CCC2C(C)(C)CC(C)(CO)C2(O)C1C(=O)O (centres undefined) | inactive |
| C=C1C[C@@]23CC[C@@H]4[C@](C)(C(=O)O)CCC[C@@]4(C)C2=CC[C@H]1C3 | inactive |
| CCOc1nc2cccc(C(=O)O)c2n1Cc1ccc(-c2ccccc2-c2noc(=O)[nH]2)cc1 | inactive |
| C/C=C(\C)C(=O)OC[C@H]1O[C@H](O[C@H]2O[C@H](CO)[C@@H](OC(=O)/C(C)=C/C)[C@H](O)[C@H]2O[C@@H]2O[C@H](CO)[C@@H](O)[C@H](O)[C@H]2O)[C@H](O[C@@H]2O[C@H](CO)[C@@H](O)[C@H](O)[C@H]2O)[C@@H](O)[C@@H]1O | inactive |
| CCNC(=O)CCC/C=C\C[C@@H]1[C@@H](/C=C/C(O)CCc2ccccc2)[C@@H](O)C[C@@H]1O (some centres undefined) | inactive |
| C=C(C)C(=O)O[C@H]1C[C@@](C)(OC(C)=O)[C@@]2(O)CC[C@@](C)(O)[C@H](OC(C)=O)[C@@]23OC(=O)C(COC)=C13 | inactive |
| CC(=O)O[C@@H]1[C@H]2[C@@H](OC(=O)c3ccccc3)[C@@H](C)C[C@]2(O)[C@H](OC(C)=O)[C@@]2(C)[C@@H]3CC(C)(C)C(=O)[C@]3(OC(C)=O)C[C@@]12C | inactive |
| C=CC(C)(CC/C=C(\C)CC/C=C(\C)CC(O)/C=C(\C)C(=O)O)O[C@@H]1O[C@H](CO)[C@@H](O)[C@H](O)[C@H]1O[C@@H]1O[C@H](CO)[C@@H](O)[C@H](O)[C@H]1O (some centres undefined) | inactive |
| C/C=C(\C)C(=O)O[C@@H](C)[C@H]1CC[C@]2(O)C3CCC4C[C@@H](OC5CC(OC)C(OC6CC(OC)C(OC7CC(OC)C(OC8OC(C)C(OC9OC(CO)C(O)C(O)C9O)C(OC)C8O)C(C)O7)C(C)O6)C(C)O5)CC[C@]4(C)C3[C@H](O)[C@@H](O)[C@]12C (some centres undefined) | inactive |
| CC1(C)CC(=O)N(CCCCN2CCN(c3ncccn3)CC2)C(=O)C1 | inactive |
| C[C@@H]1CC[C@]2(C(=O)O)CC[C@]3(C)C(=CCC4[C@]5(C)C(CC[C@]43C)C(C)(C)[C@@H](O)[C@H](O)[C@@H]5O)C2[C@]1(C)O (some centres undefined) | inactive |
| O=C(COc1ccc(Cl)cc1)NC1CCC(NC(=O)COc2ccc(Cl)cc2)CC1 (centres undefined) | inactive |
| O=C(O)CCc1cccc(O[C@@H]2O[C@H](CO)[C@@H](O)[C@H](O)[C@H]2O)c1O | inactive |
| OC[C@H]1O[C@@H](OC(CCCCc2ccc(O)cc2)CCc2ccc(O)cc2)[C@H](O[C@@H]2OC[C@](O)(CO)[C@H]2O)[C@@H](O)[C@@H]1O (some centres undefined) | inactive |
| COc1cc2c(cc1OC)CN(C(=O)[C@@H](NCc1ccncc1)C(C)(C)C)CC2 | inactive |

| SMILES | outcome |
| --- | --- |
| COc1ccc(/C=C/C(=O)O[C@@H]2[C@@H](O)[C@H](C)O[C@@H](OC3C4C=COC(O[C@@H]5O[C@H](CO)[C@@H](O)[C@H](O)[C@H]5O)C4C4(CO)OC34)[C@@H]2O)cc1OC (some centres undefined) | inactive |
| CC(=O)OCC1=C[C@H](O)[C@@H]2C(C(=O)O)=CO[C@@H](O[C@@H]3O[C@H](CO)[C@@H](O)[C@H](O)[C@H]3O)[C@H]12 | inactive |
| COC(=O)[C@@]1(O)C=CC[C@@H]2[C@@]3(C)C[C@@H](c4ccoc4)OC(=O)[C@H]3CC[C@]21C | inactive |
| O=C(NCC(=O)N1CC[C@H](NC2CCC(O)(c3ccc(-c4ncccn4)cn3)CC2)C1)c1cccc(C(F)(F)F)c1 (some centres undefined) | inactive |
| CC1=CC(=O)C2C(C)(C)CCCC2(C)C12CCC1(COC(=O)C1)O2 (centres undefined) | inactive |
| CC(C)(O)C1CCC2(C)C3C(O)C4C(C13)C42CO (centres undefined) | inactive |
| C[C@@H]1CC[C@]2(C)C(C[C@@H](O)[C@H](O)[C@]23CO3)[C@@]1(C)CCc1ccoc1 (some centres undefined) | inactive |
| O=C(O)C[C@H]1CCC(=O)[C@@H]1C/C=C\CCOC1OC(CO)C(O)C(O)C1O (some centres undefined) | inactive |
| C=CCc1ccc(O[C@@H]2O[C@H](CO)[C@@H](O)[C@H](O)[C@H]2O)c(OC)c1 | inactive |
| CC1OC(OC2C(O)C(C(=O)O)OC(OC3CCC4(C)C(CCC5(C)C4C=CC4=C6CC(C)(C)CC(O)C6(C)CCC45C)C3(C)C)C2OC2OCC(O)C(O)C2O)C(O)C(O)C1O (centres undefined) | inactive |
| C[C@H]1[C@H](C)CC[C@]2(C(=O)O)CC[C@]3(C)C(=CC[C@@H]4[C@@]5(C)C[C@@H](O)[C@H](O)[C@@](C)(CO)[C@@H]5CC[C@]43C)[C@H]12 | inactive |
| CC(C)C1=CC2=CCC3[C@](C)(CCC[C@@]3(C)C(=O)O)C2CC1O (some centres undefined) | inactive |
| C[C@@H]1O[C@@H](O[C@H]2[C@H](O)[C@@H](C(=O)O)O[C@@H](O[C@H]3CC[C@@]4(C)C(CC[C@]5(C)C4CC=C4C6CC(C)(C)CC[C@]6(C(=O)O)CC[C@]45C)C3(C)C)[C@@H]2O[C@@H]2O[C@H](CO)[C@@H](O)[C@H](O)[C@H]2O)[C@H](O)[C@H](O)[C@H]1O (some centres undefined) | inactive |
| O=S(=O)(NC1CCNCC1)c1cc(S(=O)(=O)c2ccccc2)ccc1C(F)(F)F | inactive |
| CC(=O)O[C@H]1[C@H](C)[C@@H](O)[C@H]2[C@@H]1C=C(C(=O)O)[C@H]1C[C@@H]3[C@H]([C@H]21)[C@H]1C(=O)O[C@@H]2CC[C@@]3(C)O[C@]1(O)[C@@H]2C | inactive |
| C/C=C(\C)C(=O)O[C@H]1[C@H](O)[C@]2(COC(C)=O)[C@H](O)C[C@]3(C)C(=CCC4[C@@]5(C)CC[C@H](O[C@@H]6O[C@H](C(=O)O)[C@@H](O[C@@H]7O[C@H](CO)[C@@H](O)[C@H](O)[C@H]7O)[C@H](O)[C@H]6O[C@@H]6O[C@H](CO)[C@@H](O)[C@H](O)[C@H]6O)[C@](C)(CO)C5CC[C@]43C)[C@@H]2CC1(C)C (some centres undefined) | inactive |
| COc1cc(C2Oc3c(OC)cc(CCCO[C@@H]4O[C@H](CO)[C@@H](O)[C@H](O)[C@H]4O)cc3C2CO)ccc1O (some centres undefined) | inactive |
| CC1=C(C)C(=O)OC(C(C)C2C(O)CC3C4C5OC5C5(O)CC(OC6OC(CO)C(O)C(O)C6O)CC(O)C5(C)C4CCC32C)C1 (centres undefined) | inactive |
| CC(C)c1cc2c(c(O)c1O[C@@H]1O[C@H](CO)[C@@H](O)[C@H](O)[C@H]1O)CC1(O)CCC(O)C(C)(C)C1CC2 (some centres undefined) | inactive |
